Assay outcomes deposited in PubChem by NMMLSC.
RPL19A TOR yeast: RPL19A-GFP expression modulators in yeast, primary screen, cell-based, S. cerevisiae, multiplex flow cytometry, MLPCN. S. cerevisiae RPL19A-GFP strain, 3 h; active compounds read low. percent response vs DMSO, % at 10 µM. 330,000 compounds, 0.3% hits;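 active = percent response vs DMSO below 50%; inconclusive = fewer than 70 events counted for the yeast strain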;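 also: median channel GFP fluorescence of the barcoded RPL19A-GFP strain; lower means less RPL19A-GFP as with rapamycin TOR inhibition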
MEP2 TOR yeast: modulators of MEP2-GFP levels in yeast, primary screen, S. cerevisiae, multiplex flow cytometry, MLPCN library; S. cerevisiae MEP2-GFP strain, 3 h; 100% = DMSO control level; AID 2016, 2009; GFP response vs DMSO, % at 10 µM; 330,000 compounds, 0.51% hits;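 active = GFP response versus DMSO above a set limit, roughly screen mean plus 3 SD, cut at about 180% in these data; inconclusive = fewer than 70 cells counted for a yeast strain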;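 also: median GFP fluorescence of the barcode-gated MEP2-GFP cells per well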
CIT2 TOR yeast: modulators of CIT2-GFP expression in yeast, primary screen, S. cerevisiae, GFP fusion, multiplex flow cytometry, MLPCN library | S. cerevisiae CIT2-GFP strain, 3 h; 100 means same as DMSO wells | GFP response vs DMSO, % at 10 µM | 320,000 compounds, 0.065% hits | AID 2029, 2009;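 active = GFP response relative to DMSO above a set limit, near the screen mean plus 3 SD, cut at about 150% in these data; inconclusive = Fewer than 70 cells measured for a yeast strain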;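 also: ratio of well median GFP fluorescence to mean of DMSO wells on the plate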
LAP4-GFP MLPCN: modulators of LAP4-GFP expression in yeast, primary screen, S. cerevisiae, multiplex flow cytometry, MLPCN library; 3 h; median GFP as percent of DMSO wells; GFP response vs DMSO, % at 10 µM; 320,000 compounds, 0.34% hits; AID 2023, 2009;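 active = GFP response vs DMSO above a set limit, about the screen mean plus 3 SD, cut at about 150% in these data; inconclusive = under 70 cell events counted for the yeast strain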
AGP1-GFP MLPCN: modulators of AGP1-GFP expression in yeast TOR pathway, primary screen, cell-based, multiplex flow cytometry, S. cerevisiae, MLPCN library; 3 h; GFP as percent of DMSO wells; GFP response vs DMSO, % at 10 µM; 320,000 compounds, 0.02% hits; AID 2066, 2009;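 active = GFP response relative to DMSO above a set limit, near screen average plus 3 SD, cut at about 150% in these data; inconclusive = fewer than 70 cells counted for the yeast strain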;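 also: median GFP channel fluorescence of the gated AGP1 strain per well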
A number is an active result; [ ] = another dose, or the depositor's remark. Only some compounds are listed: those with a hit (about 0.93% of all), similar ones and a draw of the others.

`CCN(CC)S(=O)(=O)c1ccc(C(=O)N(c2ccc(C)cc2)C2C=CS(=O)(=O)C2)cc1` (configuration not stated) gave RPL19A TOR yeast 41[may fluoresce violet], MEP2 TOR yeast inactive, CIT2 TOR yeast inconclusive, LAP4-GFP MLPCN inactive and AGP1-GFP MLPCN inconclusive.
`Cc1ccc2nc(/C(C#N)=C/c3ccccc3C(=O)O)[nH]c2c1` gave RPL19A TOR yeast inactive, MEP2 TOR yeast inactive, CIT2 TOR yeast inactive, LAP4-GFP MLPCN inactive and AGP1-GFP MLPCN inactive.
For CCCNC(=O)COC(=O)c1ccc(S(=O)(=O)N2CCCC2)cc1 the results were RPL19A TOR yeast inactive, MEP2 TOR yeast 263.8, CIT2 TOR yeast 193.0, LAP4-GFP MLPCN 240.5 and AGP1-GFP MLPCN inactive.
CS(=O)(=O)c1cccc(-c2nnc(NC(=O)CCS(=O)(=O)c3ccccc3)o2)c1 was read as RPL19A TOR yeast inactive, MEP2 TOR yeast inactive, CIT2 TOR yeast inactive, LAP4-GFP MLPCN inactive and AGP1-GFP MLPCN inactive.
Cc1cccc(N2CCN(c3cccc(C)c3)C2c2cccnc2)c1 was read as RPL19A TOR yeast inactive, MEP2 TOR yeast 198[may fluoresce violet], CIT2 TOR yeast inconclusive, LAP4-GFP MLPCN inactive and AGP1-GFP MLPCN inactive.
For Cc1cc(=O)[nH]c(SCc2csc(-c3ccccc3)n2)n1 the results were RPL19A TOR yeast inactive, MEP2 TOR yeast 297.8[may fluoresce violet], CIT2 TOR yeast inconclusive, LAP4-GFP MLPCN inactive and AGP1-GFP MLPCN inactive.
`O=C(CSc1n[nH]c(=O)n1Cc1ccccc1)Nc1ccc(F)c(F)c1F` gave RPL19A TOR yeast 46.6[may fluoresce violet], MEP2 TOR yeast 779.9[may fluoresce violet], CIT2 TOR yeast inconclusive, LAP4-GFP MLPCN inactive and AGP1-GFP MLPCN inactive.
For COC(=O)c1ccccc1-c1ccc(/C=N/NC(=O)c2cc3ccccc3o2)o1 the results were RPL19A TOR yeast inactive, MEP2 TOR yeast inactive, CIT2 TOR yeast inactive, LAP4-GFP MLPCN inactive and AGP1-GFP MLPCN inactive.
`CN1CCC(OC(=O)c2ccco2)CC1` gave RPL19A TOR yeast inactive, MEP2 TOR yeast inactive, CIT2 TOR yeast inactive, LAP4-GFP MLPCN inactive and AGP1-GFP MLPCN inactive.
For N#C/C(=C\c1ccc([N+](=O)[O-])o1)C(=O)Nc1ccc(F)cc1 the results were RPL19A TOR yeast inactive, MEP2 TOR yeast 823[may fluoresce violet], CIT2 TOR yeast inconclusive, LAP4-GFP MLPCN 323[may fluoresce violet] and AGP1-GFP MLPCN inactive.
Screening C[C@H]1Oc2ccccc2C(=O)C1C(=O)c1ccccc1 (some centres not stated) returned RPL19A TOR yeast inactive, MEP2 TOR yeast inactive, CIT2 TOR yeast inactive, LAP4-GFP MLPCN inactive and AGP1-GFP MLPCN inactive.
`Cc1cc(C)nc(NS(=O)(=O)c2ccc(N3C(=O)C4CC=C(Cl)CC4C3=O)cc2)n1` (configuration not stated) gave RPL19A TOR yeast 12.1[may fluoresce violet], MEP2 TOR yeast inconclusive, CIT2 TOR yeast inconclusive, LAP4-GFP MLPCN inconclusive and AGP1-GFP MLPCN inconclusive.
Screening c1ccc(C2CC(c3cccs3)=NN2c2ccccc2)cc1 (configuration not stated) returned RPL19A TOR yeast 37.5[may fluoresce violet], MEP2 TOR yeast inconclusive, CIT2 TOR yeast inconclusive, LAP4-GFP MLPCN inconclusive and AGP1-GFP MLPCN inconclusive.
Cn1c(=O)c2ccccc2n(Cc2ccccc2F)c1=O was read as RPL19A TOR yeast inactive, MEP2 TOR yeast inactive, CIT2 TOR yeast inactive, LAP4-GFP MLPCN inactive and AGP1-GFP MLPCN inactive.
`CCOc1ccc2nc(SCC(=O)NCC3CCCO3)c(C#N)cc2c1` (configuration not stated) gave RPL19A TOR yeast inactive, MEP2 TOR yeast 211.1, CIT2 TOR yeast inactive, LAP4-GFP MLPCN inactive and AGP1-GFP MLPCN inactive.
Screening O=C(Nc1ccccc1)c1cc2ccccc2o1 returned RPL19A TOR yeast inactive, MEP2 TOR yeast inactive, CIT2 TOR yeast inactive, LAP4-GFP MLPCN inactive and AGP1-GFP MLPCN inactive.
For O=C(O)C1CCN(C(=O)CSc2nnc3ccccn23)CC1 the results were RPL19A TOR yeast inactive, MEP2 TOR yeast inactive, CIT2 TOR yeast inactive, LAP4-GFP MLPCN inactive and AGP1-GFP MLPCN inactive.
For c1ccc(Cn2c(CNc3nc4ccccc4n3CCN3CCCCC3)nc3ccccc32)cc1 the results were RPL19A TOR yeast inactive, MEP2 TOR yeast 240[may fluoresce violet], CIT2 TOR yeast inconclusive and LAP4-GFP MLPCN inactive.
CCOC(=O)C(=CNNc1ccccc1)C(=O)OCC was read as RPL19A TOR yeast inactive, MEP2 TOR yeast inactive, CIT2 TOR yeast inactive, LAP4-GFP MLPCN 171 and AGP1-GFP MLPCN inactive.
